Holding throughout (assay): Primary qHTS to identify gynecologic anti-cancer compounds using libraries of approved drugs and bioactive compounds (AID 1345084); also: nearly all actives have a fitted effect of over 55% in size
The subject of one assay is CASKI. As to conditions: Gynecologic cancer cell panel viability, ATPlite luminescence, 48 h; series mostly up to 57.5 µM. An outline of the steps:
(§1)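 ATP-based viability (ATPlite), 1,000 cells/well, 16 h pre-incubation, 48 h compound at 37 C, 5% CO2, 15 min RT before read.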

The subject of another assay is Es-2. As to conditions: Gynecologic cancer cell panel viability, ATPlite luminescence, 48 h; series mostly up to 57.5 µM. An outline of the steps:
as §1

In a further assay the test system is HeLa. As to conditions: Gynecologic cancer cell panel viability, ATPlite luminescence, 48 h; series mostly up to 57.5 µM. The method, boiled down: as §1
The next assay relates to Hek293T. As to conditions: Gynecologic cancer cell panel viability, ATPlite luminescence, 48 h, control line for the selectivity index; series mostly up to 57.5 µM. The method, boiled down:
as §1

The next assay deals with JEG-3. Particulars: Gynecologic cancer cell panel viability, ATPlite luminescence, 48 h; series mostly up to 57.5 µM. An outline of the steps:
as §1

In a further assay the test system is PA-1. As to conditions: Gynecologic cancer cell panel viability, ATPlite luminescence, 48 h; series mostly up to 57.5 µM. An outline of the steps:
as §1

Another assay concerns Tov-21-G. As to conditions: Gynecologic cancer cell panel viability, ATPlite luminescence, 48 h; series mostly up to 57.5 µM. An outline of the steps:
as §1

The test system of another assay is Tov112D. Particulars: Gynecologic cancer cell panel viability, ATPlite luminescence, 48 h; series mostly up to 57.5 µM. An outline of the steps: as §1
Another assay relates to OV90. As to conditions: Gynecologic cancer cell panel viability, ATPlite luminescence, 48 h; series mostly up to 57.5 µM. The method, boiled down: as §1
Another assay relates to SKOV3. As to conditions: Gynecologic cancer cell panel viability, ATPlite luminescence, 48 h; series mostly up to 57.5 µM. The method, boiled down:
as §1

Each structure is given as a SMILES string. Where “and” joins values, the source holds several entries; their conditions need not be identical. Equal values may be shown once. Inconclusive results are not listed. A structure can be active in one record and inactive in another. Calls of active or inactive are those of the source. Calls follow the shape of the dose curve; as a rule, active = well fitted cell-killing curve with a large enough effect; inconclusive = small, poorly fitted or top-dose-only effect, or effect the other way; inactive = flat fitted curve, though single readings scatter.
Potency is read from the fitted curve at half-maximal effect.

Take `Clc1ccc2c(c1)N=C(N1CCNCC1)c1ccccc1N2`: the Potency result in the assay with CASKI, in the assay with Es-2, with HeLa, in the assay on Hek293T, in the assay on JEG-3 and in the assay on PA-1 was “inactive” each time. Moreover, the Potency result in the assay on Tov-21-G and in the assay on Tov112D was “inactive” each time.

Turning to `O=C(CCC1CCN(Cc2ccccc2)CC1)c1ccc2c(c1)NCCCC2`, the Potency entry with CASKI, in the assay on Es-2, in the assay on HeLa, in the assay with Hek293T, in the assay with JEG-3 and in the assay on Tov-21-G was “inactive” each time. In addition, in the assay with Tov112D, the Potency entry was “inactive”.

Turning to `Cc1ccc(Cl)c(OCC(O)CNC(C)(C)C)c1` (stereo not given), the Potency result with CASKI, in the assay on Es-2, with HeLa, in the assay with JEG-3, in the assay on OV90 and in the assay with SKOV3 was “inactive” each time.

On to `CC[C@@H]([C@H](C)O)n1ncn(-c2ccc(N3CCN(c4ccc(OC[C@@H]5CO[C@@](Cn6cncn6)(c6ccc(F)cc6F)C5)cc4)CC3)cc2)c1=O`, for which the Potency entry in the assay with HeLa and in the assay with JEG-3 was “inactive” throughout. Besides, the Potency in the assay with OV90 and in the assay on SKOV3 was 15.8 µM (active) throughout.

As to `O=C1NC(c2cccc([N+](=O)[O-])c2)=CCN1c1ccccc1O`, the Potency entry with Es-2, in the assay on HeLa, in the assay on OV90, in the assay on PA-1 and in the assay on Tov-21-G was “inactive” each time.

`CC[C@@]1(O)C(=O)OCc2c1cc1n(c2=O)Cc2c-1nc1ccccc1c2/C=N/OC(C)(C)C`: the Potency entry in the assay with HeLa and with JEG-3 was “inactive” throughout. For the same compound, the Potency in the assay on Hek293T was 0.355 µM (active); in the assay on OV90, 8.91 µM (active); in the assay with Tov-21-G, 1.41 µM (active).

For the compound `CCCCCCCCCCCCCC[N+](C)(C)C`, the Potency was 3.16 µM (active) in the assay on CASKI; 14.1 µM (active) in the assay with Es-2; 11.2 µM (active) in the assay on PA-1; 5.62 µM (active) in the assay on Tov-21-G; 14.1 µM (active) in the assay on Tov112D.

For `OC1(c2ccc(Cl)c(C(F)(F)F)c2)CCN(CCCC(c2ccc(F)cc2)c2ccc(F)cc2)CC1`, the Potency was 25.1 µM (active) and inactive with Es-2; 25.1 µM (active) and inactive in the assay on HeLa; 25.1 µM (active) and 31.6 µM (active) with OV90; 25.1 µM (active) in the assay with SKOV3; 31.6 µM (active) and inactive with Tov112D. The Potency entry in the assay with PA-1 and in the assay on Tov-21-G was “inactive” throughout.

Consider `C=C(C)C(=O)OCC(O)CO` (stereo not given), for which the Potency entry in the assay with Es-2, with HeLa, in the assay on Hek293T, in the assay with JEG-3, in the assay on OV90 and in the assay on PA-1 was “inactive” throughout. In addition, the Potency entry with SKOV3, in the assay on Tov-21-G and in the assay on Tov112D was “inactive” each time.

Take `O=C(Nc1ccc(Cl)cc1)Nc1ccc(Cl)c(Cl)c1`: the Potency entry in the assay on CASKI and in the assay on Tov-21-G was “inactive” throughout.

As to `CCCCCCOC(=O)NC(=N)c1ccc(NCc2nc3cc(C(=O)N(CCC(=O)OCC)c4ccccn4)ccc3n2C)cc1`, the Potency entry with CASKI, in the assay on HeLa, in the assay on JEG-3, in the assay on PA-1, in the assay on SKOV3 and in the assay with Tov-21-G was “inactive” in each case. Also, the Potency entry in the assay on Tov112D is “inactive”.

Turning to `COc1ccc(-n2nc(CCC(=O)N(C)O)cc2-c2ccc(Cl)cc2)cc1`, the Potency entry in the assay with CASKI, in the assay with HeLa, with Hek293T and with Tov112D was “inactive” in each case. In addition, in the assay with SKOV3, the Potency was 31.6 µM (active).

As to `COc1c(C)c2c(c(O)c1C/C=C(\C)CCC(=O)OCCN1CCOCC1)C(=O)OC2`, the Potency result in the assay with JEG-3 is “inactive”. Moreover, in the assay on Tov-21-G, the Potency is 2 µM (active).

Turning to `Nc1c2ccccc2nc2ccccc12`, the Potency is 14.1 µM (active) with Es-2, 8.91 µM (active) with Hek293T, 28.2 µM (active) in the assay on OV90 and 14.1 µM (active) in the assay with Tov-21-G.

On to `CC(NCCC(c1ccccc1)c1ccccc1)c1ccccc1` (stereo not given), for which the Potency entry with Es-2, with HeLa, with Hek293T, in the assay with JEG-3 and with Tov-21-G was “inactive” in each case. Besides, in the assay with OV90, the Potency is 28.2 µM (active).

Turning to `CC(=O)Oc1ccc(C2(c3ccc(OC(C)=O)cc3)Oc3ccccc3NC2=O)cc1`, the Potency in the assay on PA-1 is 31.6 µM (active); in the assay on Tov-21-G, 22.4 µM (active).

With `Nc1ncnc2n[nH]c(Nc3ccc(F)cc3)c12`, the Potency with PA-1 is 25.1 µM (active).

For the compound `Oc1ccc(CCNCCCCCCNCCc2ccccc2)cc1O`, the Potency result in the assay on Es-2, in the assay with HeLa, with Hek293T and with JEG-3 was “inactive” throughout.

As to `O=C1NC2CCCCN2C12CCN(CCCN1c3ccccc3CCc3ccc(Cl)cc31)CC2` (stereo not given), the Potency result in the assay on HeLa, in the assay with JEG-3 and in the assay on Tov-21-G was “inactive” each time.

As for `NC(=O)C1(N2CCCCC2)CCN(CCCN2c3ccccc3CCc3ccc(Cl)cc32)CC1`, in the assay with OV90, the Potency was 22.4 µM (active).

For the compound `CCCCNc1ccc(C(=O)OCCN(CC)CC)cc1`, the Potency result with Es-2, in the assay with HeLa, in the assay on Hek293T, in the assay with JEG-3, in the assay on OV90 and with PA-1 was “inactive” each time. For the same compound, the Potency entry in the assay with Tov-21-G and with Tov112D was “inactive” in each case.

For `CC(C)CCCC(C)NCCC(C)C` (stereo not given), the Potency entry in the assay on Es-2, in the assay with HeLa, with Hek293T, in the assay on JEG-3, in the assay on OV90 and in the assay on PA-1 was “inactive” in each case. Also, the Potency result with SKOV3, in the assay with Tov-21-G and in the assay with Tov112D was “inactive” throughout.

These data come from PubChem BioAssay (NCATS).
